The record followed here is PubChem BioAssay AID1628 (Sanford-Burnham Center for Chemical Genomics, 2009).

Out of some 190,000 compounds screened, about 930 (0.49%) were called active. The list shows a part of the results. Results with a measured potency or affinity are listed apart. A number with no mark means an inactive call.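 The calls were made as follows: active = z-score of insulin promoter reporter brightness in nuclei below -3 at 5 µM, with at least 500 cells counted; inconclusive = wells with under 500 cells, flagged as toxic or sparse; inactive = the rest.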

The test in a line: insulin promoter down-regulators in MIN6 cells, imaging, high-content screening, mouse beta cells (AID 1628). The conditions noted are these: MIN6 insulin promoter GFP reporter, at 5 µM, stronger effect = lower value.
In the case of `N#C/C(=C\c1ccc(N2CCCCC2)o1)C(=O)Nc1cccc(Br)c1`, the z-score was 12.9.
Consider `O=C(NCc1ccc(F)cc1)C1CCCN(S(=O)(=O)c2cccnc2)C1` (stereo not given), for which the z-score was 3.46.
To `COc1ccc(S(=O)(=O)NCc2ccncc2)cc1OC` belongs -3.36 (active); to `COc1ccccc1NC(=O)C1=C(C)NC(SCC(=O)c2ccc(C)cc2)=C(C#N)C1c1ccco1` (stereo not given), 3.29.
To `CCOc1ccc(NC2=NCC(=O)N2Cc2cccs2)cc1` belongs 4.8.
Turning to `COC(=O)c1ccccc1NC(=O)Cn1cnc2cc(C)c(C)cc21`, the z-score was -3.24 (active).
To `CCOCCCNc1nc2c(C)cccn2c(=O)c1/C=C1\SC(=S)N(C(C)CC)C1=O` (stereo not given) belongs 17.6; to `Cc1ccccc1-n1c(=O)c2ccccc2n(CC(=O)NCc2ccco2)c1=O`, 3.06.
With `COc1ccc(-c2nnc(SCC3CCCO3)n2C)cc1` (stereo not given) the figure was 2.62; with `CCOC(=O)c1c(C)c(C(=O)NC2CCCCC2)c(C)n1CC`, -3.91 (active); with `N#Cc1c2c(c(-n3cnc4ccccc43)n3c1nc1ccccc13)CCC2`, 4.79.
To `O=S(=O)(Cc1ccc(Cl)cc1)c1ccccc1-c1nnc(-c2ccccc2)o1` belongs 13.8; to `Cc1cc(NC(=O)C2CC(=O)OC2c2ccccc2)no1` (stereo not given), -4.4 (active).
As to `N#C/C(=C/c1ccc(-c2cc(C(=O)O)cc(C(=O)O)c2)o1)c1nc2ccccc2s1`, the z-score was 3.02.
With `O=C1C2C3C=CC(C3)C2C(=O)N1CCC(=O)N1CCc2ccccc21` (stereo not given) the figure was 0.52; with `Cc1cc(-c2cccs2)c2c(N)c(C(=O)c3ccc4c(c3)OCO4)sc2n1`, 4.7; with `O=C1CC(=O)C(n2cncn2)C(c2ccc(Cl)cc2)C1` (stereo not given), -5.08 (active).
On to `O=C(CN1CCN(Cc2ccc(Cl)cc2)C1=O)NCCCN1CCN(c2ccc(F)cc2)CC1`, for which the z-score was -4.01 (active).
On to `CC(=O)Nc1ccc(N2CCc3c(C)c(C#N)c4nc5ccccc5n4c32)cc1`, for which the z-score was 3.8.
`O=[N+]([O-])c1ccc(Cc2nnc(-c3ccccc3Cl)o2)cc1`: the z-score is 2.55.
With `CCCCN(CC(=O)NCc1ccc(Cl)cc1)S(=O)(=O)c1ccc2c(c1)OCCO2` the figure was -4.37 (active); with `CCN(CC)CCCOC(=O)C(c1ccccc1)c1ccccc1`, 0.01.
In the case of `Clc1ccccc1CN(Cc1ccccc1)C(c1cccs1)c1nnnn1C1CCCC1` (stereo not given), the z-score was -6.23 (active).
With `COc1ccc2c(c1)NC(c1ccc(N(C)C)cc1)c1cccn1-2` (stereo not given) the figure was 12; with `CCN(CC)C(=O)C1CCN(Cc2cccc(OCc3ccccc3)c2)CC1`, -4.22 (active).
With `O=C(Nn1c(-c2ccccc2)nc2ccccc2c1=O)c1ccco1` the figure was -0.06; with `O=C(O)CCCC(=O)Nc1c(F)c(F)c(F)c(F)c1F`, 0.09.
As for `Cc1ccc(-c2csc(=Nc3cccnc3)n2CCCn2ccnc2)cc1C`, the z-score was -3.01 (active).
With `COc1ccc(CC(=O)NNC(=S)Nc2ccccc2)cc1Cl` the figure was 2.56; with `CCOc1ccc(NC(=O)N2CCCC2C(=O)NCC2CCCO2)cc1` (stereo not given), -3.14 (active); with `Cn1c(=O)c(Nc2ccc(Cl)cc2)c2c3c(cccc31)C(=O)c1ccccc1-2`, 15.1.
To `COc1c2c(nc3ccccc13)OC(C(C)(O)COC(C)=O)C2` (stereo not given) belongs 3.26.
Consider `CCN1/C(=C/c2ccc3cc(C)ccc3[n+]2CC)Sc2ccccc21`, for which the z-score was 16.5.
In the case of `Cn1c(=O)c(NC2CCCCC2)c2c3c(cccc31)C(=O)c1ccccc1-2`, the z-score is 16.9.
With `CNC(=O)c1ccc(-c2sc3nc(N4CCOCC4)c4c(c3c2N)CC(C)(C)OC4)o1` the figure was 3.23; with `Cc1onc(-c2c(Cl)cccc2Cl)c1C(=O)NCc1ccco1`, -0.41; with `O=C1/C(=C/c2ccc(N3CCOCC3)o2)SC(=Nc2ccccc2)N1CCc1c[nH]c2ccccc12`, 17.8.
Consider `O=c1cc(O)c2c(=O)n(-c3ccccc3)c3c(c2o1)CCCCCC3`, for which the z-score is -4.17 (active).
With `COc1cccc(NC(=O)N2CCCC2C(=O)NC(C)C)c1` (stereo not given) the figure was -5.72 (active).
To `CCOC(=O)C(C(C)=O)C(c1ccc(OCCC(C)C)cc1)C(C(C)=O)C(=O)OCC` (stereo not given) belongs 0.98.
